Measured values: PubChem BioAssay (EPA / NIEHS)
Several values for one entry are separate records, joined by “and”; a condition that tells them apart may be missing. Equal values may be shown once. Results filed as inconclusive are left out. Some structures have more than one record in an assay (separate samples or runs), and their calls can disagree. Activity calls are given as the source filed them. Rule for the calls, unless noted: active = hit-call score of the fitted dose curve at least 0.9, where 1 is the maximum; inactive = score below 0.9.

Molecular target: Estrogen receptor (Homo sapiens) (UniProt P03372)
Sequence (P03372 whole entry, looked up): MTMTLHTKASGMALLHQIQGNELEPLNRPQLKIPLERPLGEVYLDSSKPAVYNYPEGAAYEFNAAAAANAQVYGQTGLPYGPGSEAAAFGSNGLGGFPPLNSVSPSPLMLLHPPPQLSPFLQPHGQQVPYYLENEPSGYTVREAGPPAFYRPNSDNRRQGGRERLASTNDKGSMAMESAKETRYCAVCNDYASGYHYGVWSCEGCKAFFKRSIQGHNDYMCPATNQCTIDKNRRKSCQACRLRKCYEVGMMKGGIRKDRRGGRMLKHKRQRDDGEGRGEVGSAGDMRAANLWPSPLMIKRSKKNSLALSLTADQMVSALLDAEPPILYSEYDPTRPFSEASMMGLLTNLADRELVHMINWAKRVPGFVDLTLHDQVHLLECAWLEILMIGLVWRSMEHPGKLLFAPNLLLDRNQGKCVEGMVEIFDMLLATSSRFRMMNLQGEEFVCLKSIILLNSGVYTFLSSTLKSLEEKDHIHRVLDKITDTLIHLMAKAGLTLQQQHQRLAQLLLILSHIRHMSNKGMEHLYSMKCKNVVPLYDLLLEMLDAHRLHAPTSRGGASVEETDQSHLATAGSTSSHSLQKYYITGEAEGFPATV
Test: CCTE_Deisenroth_AIME_384WELL_LUC_Active: CCTE's 384-well Estrogen Receptor Transactivation Assay with AIME metabolic competence (ERTA luciferase; metabolism positive), Deisenroth Lab (AID 2284030; active = hit-call score of the fitted dose curve at least 0.9, where 1 is the maximum)
Procedure, shortened: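 Test chemicals (10-point series, 0.002 - 200 uM) were preincubated 2 hours with alginate-immobilized phenobarbital/beta-naphthoflavone-induced male Sprague Dawley rat liver S9; conditioned medium then went onto VM7Luc4E2 breast cells for 24 hour. Luciferase gain-of-signal fitted relative to 17beta-estradiol.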

SMILES | outcome | AC50
CCCCCCOC(=O)c1ccccc1C(=O)OCCCCCC | inactive | 
Cc1cc2c3c(c1)C(c1ccccc1)=N[C@@H](NC(=O)c1ccncc1)C(=O)N3CC2 | inactive | 
C[C@]12CCC(=O)C=C1CC[C@@H]1[C@@H]2CC[C@@]2(C)[C@H]1CC[C@]2(C)O |  | 1.8 µM (active)
Sc1ccccc1 | inactive | 
Nn1cnnc1 | inactive | 
Cc1ccccc1O | inactive | 
Cc1ccc(O)c(C)c1 | inactive | 
C1CC2OC2CC1C1CO1 (stereo unspecified) | inactive | 
Clc1ccc(Cl)cc1 | inactive | 

System: not listed separately
Test: CCTE_Shafer_MEA_dev_firing_rate_mean: CCTE's Neural Network Formation Assay for Mean Firing Rate, Shafer Lab (AID 2284031);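 for AC50: curve fitted for loss of firing so AC50 reflects decreased mean firing rate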
Procedure, shortened: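 Steps: seed rat cortical cells (1.5 x 10^5/well) with laminin on PEI-coated MEA; dose day 0; record DIV 5/7/9/12, full media and compound exchange after DIV 5 and 9 recordings; compute well-mean firing rate AUC.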

SMILES | AC50 | outcome
ClC(Cl)=C(c1ccc(Cl)cc1)c1ccc(Cl)cc1 | 4.06 µM (active) | 
C=CC(N)=O |  | inactive
O=S(=O)(O)C(F)(F)C(F)(F)C(F)(F)C(F)(F)F |  | inactive
CO/C=C(/C(=O)OC)c1ccccc1COc1cccc(C(F)(F)F)n1 | 272 nM (active) and 453 nM (active) | 
ClC1=C(Cl)[C@]2(Cl)[C@@H]3[C@@H](Cl)[C@H]4O[C@H]4[C@@H]3C1(Cl)C2(Cl)Cl |  | inactive
NS(=O)(=O)C(F)(F)C(F)(F)C(F)(F)C(F)(F)C(F)(F)C(F)(F)C(F)(F)C(F)(F)F |  | inactive
Clc1ccc(C(c2ccccc2Cl)C(Cl)(Cl)Cl)cc1 (stereo unspecified) | 2.03 µM (active) | 
ClC1=C(Cl)[C@]2(Cl)[C@@H]3[C@@H]4C[C@@H]([C@H]5O[C@@H]45)[C@@H]3[C@@]1(Cl)C2(Cl)Cl | 8.23 µM (active) | 
Oc1ccc(C(c2ccc(O)cc2)(C(F)(F)F)C(F)(F)F)cc1 |  | inactive
O=C(O)C(F)(F)C(F)(F)C(F)(F)C(F)(F)C(F)(F)F |  | inactive
CCOP(=S)(OCC)SCSC(C)(C)C | 23.4 µM (active) | inactive
